Assay results published in PubChem BioAssay AID624296 (National Center for Advancing Translational Sciences (NCATS), 2012).
Among all 350,000 compounds or so, about 9,900 (2.8%) were called active. Entries that show only a call come without a potency. Roughly 15% stayed inconclusive and do not appear here. This is one part of a sample in which actives are shown more often than they occur. The call rests on the fitted dose curve; in most records, active means well fitted activation curve with a large enough effect; inconclusive means small, poorly fitted or top-dose-only effect; inactive means no such curve, though single readings can be large or run the other way.

Assay: A quantitative high throughput screen for small molecules that induce DNA re-replication in MCF 10a normal breast cells. Further: nearly all actives have a fitted effect of over 50% in size.
Settings: MCF 10A DNA re-replication, Hoechst nuclear intensity, 48 h; series mostly up to 46.1 µM
Source text: H Molecular Libraries Probe Production Network [MLPCN]
NIH Chemical Genomics Center [NCGC]
Assay Provider: Melvin DePamphilis, NICHD, NIH
Eukaryotic cells normally restrict genome duplication to once per cell division. When this process is aberrant, DNA re-replication occurs when cells reinitiate DNA replication before the first round of replication is complete. DNA re-replication induces the DNA damage response, arrests cell proliferation, and triggers apoptosis. The cell cycle components cyclin A, Cdt-1, Cdc6 and geminin are critical regulators of this process and their misregulation results in DNA re-replication in normal and cancer cells. To identify compounds that induce re-replication in normal cells, an image-based assay was used to measure DNA content of nuclei, as detected by the fluorescent DNA binding dye, Hoechst. Cell nuclei were imaged by a fluorescence scanning plate imager and compounds that induce DNA re-replication were identified by the increase of nuclei with elevated fluorescence intensity
For screening, 250 cells in 5 uL/well were dispensed into black clear 1536-well plates (Aurora) using a solenoid-based dispenser. Following transfer of 23 nL compound or DMSO vehicle by a pin tool, the plates were incubated 48 hr at 37 C and 5% CO2. After addition of 1 uL/well Hoescht stain, the plates were incubated 40 min at 37 C, 5% CO2 and total intensity of fluorescent objects (nuclei) were enumerated by an Acumen Explorer Ex3 (TTP LabTech) fluorescence scanning plate imager (405 nm excitation, 500-530 nm emission).
Keywords: NIH Roadmap, MLPCN, MLI, MLSMR, qHTS, NCGC, DNA replication, cancer
Potency means the concentration at half of the fitted maximal effect.

Compound | Potency
O=C(c1snnc1-c1ccccc1)N1CCOCC1 | 0.651 µM (active)
CC(=O)Oc1ccc(N(C(C)=O)S(=O)(=O)c2ccc3ccccc3c2)cc1Br | 13 µM (active)
CCOc1cc(-c2cc(-c3ccc(NC(C)=O)cc3)nc(N)c2C#N)ccc1O | 18.4 µM (active)
CCCn1c(CCNc2nc(-c3ccc(OC)cc3)cs2)nc2ccccc21 | inactive
Cc1noc(C)c1NC(=O)Nc1ccc2c(c1)C(=O)N([C@H](C)CO)C[C@H](C)[C@@H](CN(C)C(=O)Nc1ccccc1)O2 | inactive
COc1cc(COCC(O)CN2CCN(Cc3ccc4c(c3)OCO4)CC2)cc(OC)c1OC (configuration not stated) | inactive
COc1cc2c(cc1OC)CN(C(C)C(=O)Nc1cccc(S(=O)(=O)N3CCOCC3)c1)CC2 (configuration not stated) | inactive
Cc1ccc2nc(-c3ccncc3)cc(C(=O)Nc3ccc(OC(F)F)cc3)c2c1 | 14.6 µM (active)
COc1ccc2[nH]c3c(c2c1)CCN1C(=O)C(CC(=O)NCc2cccc(C(F)(F)F)c2)C[C@H](C(=O)N2CCOCC2)[C@@]31C (some centres not stated) | inactive
O=C(CSc1ccc(/C=N/NC(=O)c2cccc(F)c2)o1)Nc1ccccc1 | inactive
COCC(=O)Nc1ccc(Br)cc1 | inactive
CC(=O)Nc1ccc(S(=O)(=O)NCCC(=O)N2CCN(c3ccccc3Cl)CC2)cc1 | inactive
Cc1c(Cl)cccc1NC(=O)CC1SC(=NCC2CCCO2)NC1=O (configuration not stated) | inactive
Cc1nc2ccccc2c(C(=O)O)c1-c1ccccn1 | inactive
CCN(CC(=O)Nc1cc(Cl)ccc1C)C(=O)CSCc1ccccc1 | inactive
CCCNC(=S)N1CCCC(c2nc3ccccc3[nH]2)C1 (configuration not stated) | inactive
O=C(CSc1nc2ccccc2c(=O)n1Cc1ccc(F)cc1)NCC1CCCO1 (configuration not stated) | inactive
CN(C)CCCN(C(=O)COc1ccccc1)c1nc2c(Cl)cccc2s1 | inactive
Cc1ccc(C)c(N2CCN(C(=O)CCc3nc(-c4cccc(C(F)(F)F)c4)no3)CC2)c1 | inactive
COC(=O)[C@]1(Cc2ccccc2)N[C@H](CN(C)S(=O)(=O)c2ccc(OC(F)(F)F)cc2)[C@@H]2C(=O)N(Cc3ccccc3)C(=O)[C@@H]21 | inactive
COc1ccc(C2CC(=O)Nc3cc(C)c(C)cc32)c(OC)c1OC (configuration not stated) | inactive
CC(CC(=O)O)C(=O)c1ccc(Cl)c([N+](=O)[O-])c1 (configuration not stated) | inactive
COc1cc(C=O)c(Br)cc1OCC(=O)NCc1ccccc1 | inactive

Compound | Potency
O=C(CC1SC(N2CCOCC2)=NC1=O)Nc1ccccc1F (configuration not stated) | inactive
CSc1ccc(/C=N/NC(=O)c2cccc(Cl)c2)cc1 | inactive
Cc1ccc(C)c(NC(=O)COC(=O)c2nn(C)c(=O)c3ccccc23)c1 | inactive
COc1cc(/C=C/CNC[C@H]2O[C@@H](n3cnc(C(N)=O)n3)[C@H](O)[C@@H]2O)ccc1O | inactive
CN(C(=O)COC(=O)c1cc(=O)[nH]c2ccccc12)C1CCCCC1 | inactive
CCN(CC)C(=O)N(CC)Cc1ccccc1 | inactive
C#Cc1ccc([C@@H]2C=C(C(=O)O)O[C@H](OCCCCO)C2)cc1 | inactive
Cc1ccccc1C(=O)NC(=S)Nc1ccc(N2CCN(C(=O)c3ccccc3)CC2)cc1 | inactive
NC(=O)c1ccc(NC(=O)COC(=O)c2ccc([N+](=O)[O-])cc2)cc1 | inactive
COCCn1c(C)cc(C(=O)CN2c3cccc4cccc(c34)S2(=O)=O)c1C | inactive
Cc1ccc(S(=O)(=O)Oc2ccc(/C=N/NC(=O)c3ccncc3)cc2)cc1 | inactive
OC(COc1ccc(Br)cc1)CN1CCCC1 (configuration not stated) | inactive
Cc1cc(NC(=O)CSc2nc3ccccc3n2CC(C)C)no1 | inactive
Cc1nc(N2CCOCC2)sc1C(=O)NN | inactive
O=C1NCC(c2ccccc2)(c2ccccc2)C(=O)N1 | inactive
O=C(Nc1cccc(Br)c1)C1CC(=O)N(C2CCCC2)C1 (configuration not stated) | inactive
CC1CCc2c(sc3nc4n(c(=O)c23)CCS4)C1 (configuration not stated) | inactive
N#CCC(=O)Nc1ccc(C(=O)OCC(=O)Nc2sc3c(c2C#N)CCCC3)cc1 | inactive
C/[N+]([O-])=C\c1ccc([N+](=O)[O-])o1 | inactive
COc1ccc(OC)c(NC(=O)CCN2CCC(C)CC2)c1 | 5.17 µM (active)
Cc1c(C(=O)Nc2cccc(S(=O)(=O)N3CCOCC3)c2)oc2ccccc12 | inactive
CC(=NNC(=O)c1ccncc1)c1ccc(Cl)c(Cl)c1 | inactive
O=C(CNC(=O)c1ccccc1Br)NNC(=O)c1cccs1 | inactive

Compound | Potency
COc1ccc(OC)c(/C(C)=N\NC(=O)c2cc3cc(Cl)ccc3n2C)c1 | 14.6 µM (active)
C#CCOCCOCCOCCNc1nc(N2CCN(C(=O)[C@H](CCC(=O)O)n3cc(CN)nn3)CC2)nc(N2CCN(C(=O)[C@H](CCC(=O)O)n3cc(CN)nn3)CC2)n1 | inactive
S=c1[nH]nc(-c2cccnc2)n1/N=C/C(Cl)=C\c1ccccc1 | 13 µM (active)
Cc1ccc(S(=O)(=O)N2[C@@H](c3cccc4ccccc34)C(C(=O)O)=C[C@H]2C(C)(C)C)cc1 | inactive
CC(OC(=O)c1cc2ccccc2[nH]1)C(=O)N(C)c1ccccc1 (configuration not stated) | inactive
CCC(=O)Nc1ccc(S(=O)(=O)NCC2CCCO2)cc1 (configuration not stated) | inactive
O=C(NNc1ccccc1Cl)C(O)(c1cccc(C(F)(F)F)c1)c1cccc(C(F)(F)F)c1 | 16.4 µM (active)
NC(N)=N/N=C/c1ccc(Cl)c([N+](=O)[O-])c1 | inactive
Cc1ccc(C)c(C(=O)COC(=O)Cn2[nH]c(=O)c3ccccc3c2=O)c1 | inactive
O=C(Nc1nnc(SCc2c(Cl)cccc2Cl)s1)C1CCCO1 (configuration not stated) | 11.6 µM (active)
O=C(OCc1cc(=O)n2ccsc2n1)C1(c2ccc(Cl)cc2)CC1 | inactive
Cn1c(SCC(=O)Nc2nccs2)nnc1-c1cccnc1 | inactive
Cc1cc(C)nc(S/C=C/C(=O)c2ccccc2)n1 | 1.3 µM (active)
COC1C(CO)OC(n2cnc3c(=S)nc(N)[nH]c32)C1O (configuration not stated) | inactive
Cc1cc(NC(=O)CSc2nc3cc(Cl)ccc3c(=O)n2Cc2ccco2)no1 | 18.4 µM (active)
CCOc1ccc(Br)cc1S(=O)(=O)Nc1ccc(S(=O)(=O)Nc2cc(C)on2)cc1 | inactive
O=S(=O)(Cc1ccc(Cl)cc1Cl)c1ccc(Cl)cc1 | 0.651 µM (active)
COc1ccccc1C(=O)NCC(=O)OCC(=O)Nc1nnc(-c2ccccc2)o1 | inactive
CN(CC(=O)NC1CCN(Cc2ccccc2)CC1)S(=O)(=O)c1ccc(Cl)s1 | inactive
COc1ccc(CNC(=O)Cc2ccc(-c3ccccc3)cc2)cc1OC | 11.6 µM (active)
COc1cc(C(c2c(NC(=O)c3ccco3)sc(C)c2C)N2CCOCC2)cc(OC)c1OC (configuration not stated) | inactive
